The record followed here is the supplement of paper PMC10105736.

Values without a mark were called inactive.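 How the source made its calls: active = MAPPIT score above the 99th percentile of random reference set scores in the same batch; inactive = at or below it.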

Common to all, as to test: MAPPIT interaction score (arbitrary units); higher = stronger binary interaction signal, active = hit call of the paper
One assay concerns the target Hsc70-1. Particulars: MAPPIT configuration: N-N; pair source set: DPIM.
A further assay deals with Hsp60B. Particulars: MAPPIT configuration: N-N; pair source set: Lit-BS-16.
Another assay deals with Hsp27. Particulars: MAPPIT configuration: N-N; pair source set: Curagen_low_conf.
The target of a further assay is Ilp6. Conditions: pair source set: RRS.
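Further: HEK293T cells with Epo stimulation, STAT-responsive firefly luciferase reporter, fold induction versus unstimulated cells divided by the larger fold induction of two negative controls lacking either bait or prey.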

B1: mael (protein)
chain: MAPKKHSGFMMFVNEWRNRNAEGRRMTLAQAVSHCGTIWEKMNTQQRGPYNSGGKDANVAQRAKRESSNGHGQVDKAQREATESLMDMKRTIERLVLNAKMSHDLENAKFVFVAFNYFTKALTTDVYVPAEFAACEYSLKEGIRSIYSTMIDPGQIIFGQGSDALLHSSTTHDLPLPPNALGEKNMTKLYRNIVDYLSKCQGKGKTLVVFTPAENITMVKSCFRYLECDDDFRDGGEKIQVFDIQYLLFILKKEVMNVADLNDEKINKFATDAFFKKDFFEFTAGIACQYHEDNDRTKYCTQSMVTRWAYTFTDFMCGDLAITVQPGKHIPAQTKPNYLIISSYASSLDHESSFDSFYSLPGSGVKKESQPEACSLSSSRLSVASSSYKPIDHTSFAANLNEVSEFPSLGMRNSSKHHGIAASAQREWNARNLPTHSRLIRKVSDNDFSVNGADGKLKK
B1: in the assay with Hsc70-1, the MAPPIT interaction score was 2.36.

B2: Sf3b3 (protein)
chain: MYLYNLTLQKATGVTHAVHGNFSGGKQQEVLLSRGKSLELLRPDSNTGKVHTLLSTEIFGCVRALMAFRLTGGTKDYIVVGSDSGRIVILEYNPSKNALEKVHQETFGKSGCRRIVPGQYFAIDPKGRAVMIGAVEKQKLAYIMNRDTQARLTISSPLEAHKSNTLTYHMVGVDVGFDNPMFACLEIDYEEADMDPSGDAAQRTQQTLTFYELDLGLNHVVRKYSEPLEEHANFLVSVPGGNDGPSGVLICSENYLTYKNLGDQHDIRCPIPRRRNDLDDPERGMIFICSATHRTKSMYFFLLQTEQGDIFKITLETDDDVVSEIKLKYFDTVPPATAMCVLKTGFLFVASEFGNHYLYQIAHLGDDDDEPEFSSAMPLEEGETFFFAPRALKNLVLVDELPSFAPIITSQVADLANEDTPQLYVLCGRGPRSTLRVLRHGLEVSEMAVSELPGNPNAVWTVKKRADDEFDAYIIVSFVNATLVLSIGETVEEVTDSGFLGTTPTLCCAALGDDALVQVYPDGIRHIRSDKRVNEWKAPGKKSITKCAVNQRQVVITLSGRELVYFEMDPTGELNEYTERSEMPAEIMCMALGTVPEGEQRSWFLAVGLADNTVRILSLDPNNCLTPCSMQALPSPAESLCLVEMGHTESTTQGGLDDDAPAQRSGNNKGTIYLNIGLSNGVLLRTVLDPVSGDLADTRTRYLGSRPVKLFRIKMQGSEAVLAMSSRTWLSYYHQNRFHLTPLSYETLEYASGFSSEQCSEGIVAISTNTLRILALEKLGAVFNQVAFPLQYTPRTFVIHPDTGRMLIAETDHNAYTEDTKSARKEQMAEEMRSAAGDEERELAREMANAFINEVLPEDVFSSPKAGLGLWASQIRCLDAMHGQTMFSVPLTQNEAIMSMAMLKFSIAADGRYYLAVGIAKDLQLNPRISQGGCIDIYKIDPTCSSLEFMHRTDIDEIPGALCGFQGRLLAGCGRMLRIYDFGKKKMLRKCENKHIPYQIVNIQAMGHRVYVSDVQESVFFIRYRRAENQLIIFADDTHPRWVTATTLLDYDTIAIADKFGNLSIQRLPHSVTDDVDEDPTGTKSLWDRGLLSGASQKSENICSFHVGEIIMSLQKATLIPGGSEALIYATLSGTVGAFVPFTSREDYDFFQHLEMHMRNENPPLCGRDHLSYRSSYYPVKNVLDGDLCEQYLSIEAAKQKSIAGDMFRTPNQICKKLEDIRTRYAF
Take B2: the MAPPIT interaction score with Hsp60B was 1.36.

B3: Lis-1 (protein)
chain: MKMVLSQRQREELNQAIADYLGSNGYADSLETFRKEADLSTEVEKKFGGLLEKKWTSVIRLQKKVMELEAKLTEAEKEVIEGAPTKNKRTPGEWIPRPPEKFSLTGHRASITRVIFHPIFALMVSASEDATIRIWDFETGEYERSLKGHTDSVQDVAFDAQGKLLASCSADLSIKLWDFQQSYECIKTMHGHDHNVSSVAFVPAGDYVLSASRDRTIKMWEVATGYCVKTYTGHREWVRMVRVHIEGSIFATCSNDQTIRVWLTNSKDCKVELRDHEHTVECIAWAPEAAASAINEAAGADNKKGHHQGPFLASGSRDKTIRIWDVSVGLCLLTLSGHDNWVRGLAFHPGGKYLVSASDDKTIRVWDLRNKRCMKTLYAHQHFCTSIDFHKAHPYVISGSVDQTVKVWECR
Regarding B3, the MAPPIT interaction score with Hsp27 is -0.515.

B4: Coprox (protein)
chain: MNALRHTISLVSLGTFQLVRRTRGPHARGFLLGTGLGLASFSAVTYAHSAEAVDPKVNGVQMNTSRFMAEPITDSKALLGDKENMRHRMEILIMEIQAEFCRALEAEENCGQKFKVDRWERPEGGGGITCVLQDGDVFEKAGVNISVVTGSLPPAAVQQMRARGKNLKEGASLPFFASGVSAVIHPRNPHVPTIHFNYRYFEVETAKGEKQWWFGGGTDLTPYYLCEKDASHFHQTLKSACDEHDPTYYPRFKKWCDDYFRIKHRNESRGIGGIFFDDIDSPNQEAAFNFVSSCARAVIPSYVPLVRKHKNREYGNNERQWQLLRRGRYVEFNLIYDRGTKFGLYTPGARYESILMSLPLHARWEYMHEPKSQSEEGKLMKVLKNPKDWV
B4: the MAPPIT interaction score in the assay with Ilp6 (MAPPIT configuration: N-C) is 0.0185; with Ilp6 (MAPPIT configuration: N-N), -0.101.

B5: caly (protein)
chain: MNAAGGGSGAQAAAVAAGNNSLSHNALLSTASGATTMPMAQLADGWLELESDPGLFTLLLKDFGCHDVQVEEVYDLQKPIESPYGFIFLFRWIEERRARRKIVETTAEIFVKDEEAISSIFFAQQVVPNSCATHALLSVLLNCNENNLQLGDTLSRLKTHTKGMSPENKGLAIGNTPELACAHNSHAMPQARRRLERTGAGVSSCRFTGEAFHFVSFVPINGQLFELDGLKPYPMNHGGWEDSEDWTDKFRRVMAERLGIATGEQDIRFNLMAVVPDRRIAITHKLKMLRTNQAIVSGTLQKLLKADEQGESGNGDSQRPDTPTTLLEPSAFTARDLQSLLKNLDTEIAINEQHLADENDRRHMFKVDASRRTHNYDKFICTFLSMLAHQGVLGELVSQHLLPSKKVSGQGAANRISKQSTTASAGGSTAAGTASTPKTQQQQAAAAKNGKSPSKTPGRRRKGRNKCRKRK
Take B5: in the assay with Hsc70-1, the MAPPIT interaction score is 2.29.
